The source of these data is ChEMBL document CHEMBL4888484, “Replenishing the malaria drug discovery pipeline: Screening and hit evaluation of the MMV Hit Generation Library 1 (HGL1) against asexual blood stage Plasmodium falciparum ,using a nano luciferase reporter read-out” (2022).

The campaign covered roughly 150,000 compounds. About 540 (0.36%) showed an effect of 50% or more. The sample as a whole holds a higher share of strong results than the screen did.

The assay concerns Plasmodium falciparum. Briefly: Primary screen in NF54 nanoGlo assay, in single point, at 2uM, 72h; a lower Z score goes with more inhibition. Type of assay: functional, Erythrocyte. Conditions: timepoint 72 hour.
As usually defined, the % Inhibition is the change of the read-out against control, counted positive when it falls. Turning to `O=C(NCc1ccco1)Nc1nccs1`, the “% Inhibition” value was 1% and the Z score came to -0.2.

In the case of `CC(C)(C)[C@H]1CCc2c(sc(NC(=O)c3cc(-c4ccccc4)nc4ccccc34)c2C#N)C1`, the “% Inhibition” value amounted to 13% and the Z score was -1.58.

Turning to `C[C@@H](CN)N(C)c1ccnc2cc(Br)cnc12`, the “% Inhibition” value is 99% and the Z score is reported as -17.88.

As for `CCOC(=O)c1nccc(C#N)c1Cl`, the “% Inhibition” value was 40% and the Z score was determined as -5.19.

Take `O=C(Nc1nc2c(s1)CN(S(=O)(=O)c1c(F)cccc1F)CC2)c1ccco1`: the “% Inhibition” value stood at -5% and the Z score is 0.7.

Consider `Cc1ccc(CN2CCC3(CC2)c2nc[nH]c2CCN3C(=O)C2CCC2)cc1C`, for which the “% Inhibition” value was found to be -14% and the Z score was 1.47.

As for `c1ccc2c[n+](Cc3ccc4ccccc4n3)ccc2c1`, the “% Inhibition” value amounted to 59% and the Z score is listed as -7.39.

On to `c1ccc2cc(-c3ccc4ccccc4n3)ccc2c1`, for which the “% Inhibition” value was 41% and the Z score is -1.59.

In the case of `COc1ccc(S(=O)(=O)N2CCC(n3cnnc3C)CC2)cc1Cl`, the “% Inhibition” value worked out at -11% and the Z score is 1.63.

For the compound `CC(C)C(=O)NCCN(C)Cc1ccc(C#N)cc1Br`, the “% Inhibition” value is on record as -19% and the Z score is 2.19.

As to `C[C@@]1(C(=O)N2CCN(c3ccccc3F)CC2)Oc2ccccc2NC1=O`, the “% Inhibition” value is on record as 1% and the Z score is on record as -0.16.

As for `CCC1(N2CCOCC2)CCN(c2ncc(C(F)(F)F)s2)CC1`, the “% Inhibition” value is on record as 12% and the Z score came to -1.55.

In the case of `C[C@@H](CNc1nc(-c2ccccc2)nc2nc(-c3ccc(Cl)cc3)oc12)N1CCCCC1`, the “% Inhibition” value is on record as 79% and the Z score was -10.9.

Take `Nc1c2c(nc3c1cnn3-c1cc(F)cc(F)c1)CCCC2=O`: the “% Inhibition” value is given as -9% and the Z score turned out to be 1.23.

As to `Cc1n(CC(=O)c2ccccc2)c2ccccc2[n+]1CC(=O)c1ccccc1`, the “% Inhibition” value was 59% and the Z score was -12.26.

With `COC(=O)[C@H](CS(=O)(=O)Nc1cc(C)n(C)n1)c1ccccc1`, the “% Inhibition” value is given as 3% and the Z score was -0.46.

For the compound `CCc1noc(CCNC(=O)Nc2cc(C)nn2C2CCCCC2)n1`, the “% Inhibition” value is reported as -3% and the Z score amounted to 0.5.

On to `CC1CCN(Cc2ccc(-c3ncnn3C(C)(C)C)o2)CC1`, for which the “% Inhibition” value is on record as -6% and the Z score was found to be 1.14.

With `COCC(O)CN1CCC(NC2CCCc3cc(F)ccc32)CC1` (stereo unspecified), the “% Inhibition” value is 1% and the Z score is -0.12.

Take `O=C(NC1=NN2C(=NC(c3ccccc3)=C[C@H]2c2ccc(F)cc2)N1)c1ccccc1`: the “% Inhibition” value turned out to be -11% and the Z score is reported as 1.69.

In the case of `CC(C)CC[C@@H](CCN1CCCC1)c1ccc(OC(C)C)cc1`, the “% Inhibition” value is 2% and the Z score is recorded as -0.36.

As to `O=C1CNC(C(=O)N2CCC[C@H]2c2ccncc2)=NN1c1ccccc1`, the “% Inhibition” value is on record as 3% and the Z score is on record as -0.62.

With `CC1CC(C(=O)NCCCn2cn[nH]c2=O)CC(C)(C)C1` (stereo unspecified), the “% Inhibition” value is 0% and the Z score is on record as 0.05.

In the case of `C[C@@H](CN1CCc2ccccc2C1)NC(=O)c1cnc2c(c1)CCCC2`, the “% Inhibition” value was found to be -3% and the Z score is on record as 0.47.

As to `O=C(NCCN1CCC[C@H](CO)C1)c1cccc(-c2ccc3occc3c2)c1`, the “% Inhibition” value turned out to be -3% and the Z score was 0.37.

For `Cc1cc(NCc2c(C)noc2C)nc(C2CC2)n1`, the “% Inhibition” value was -7% and the Z score is 1.22.

In the case of `Cc1cnccc1NCCNC1CCN(c2ccc(Cl)cc2)CC1`, the “% Inhibition” value turned out to be 99% and the Z score is recorded as -17.94.

`Cn1c(C(=O)N2CC[C@H](N)C2)ccc1-c1cccc(Br)c1`: the “% Inhibition” value stood at 50% and the Z score was -7.09.

Consider `CCN1C[C@H](Nc2ncccc2C#N)[C@@H](OC)C1`, for which the “% Inhibition” value came to -13% and the Z score was 1.15.

Consider `Cc1ccccc1OCC(=O)NS(C)(=O)=O`, for which the “% Inhibition” value is -1% and the Z score came out at 0.11.

As to `Cc1csc(Oc2ccc(N)cc2F)n1`, the “% Inhibition” value is recorded as -12% and the Z score came to 1.47.

As to `Cc1cc(C)cc(CCNC(=O)CN(C)S(C)(=O)=O)c1`, the “% Inhibition” value is -4% and the Z score is given as 0.7.

Regarding `CCCN(C(=O)Nc1cc(Cl)ccc1OC)c1nc(-c2ccc(C3CCCCC3)cc2)cs1`, the “% Inhibition” value was -14% and the Z score was determined as 2.04.

For the compound `CN(Cc1ccc2ccn(C)c2c1)C[C@H]1CCCCO1`, the “% Inhibition” value was -2% and the Z score was found to be 0.4.

Turning to `COCc1cnc(NC(=O)NC2(c3ncccn3)CCOCC2)s1`, the “% Inhibition” value stood at 52% and the Z score is on record as -0.94.

Take `COc1ccc2[nH]c3c(c2c1)CCN(C(=O)c1ccc(C)c(C)c1)[C@@H]3c1ccccc1OC`: the “% Inhibition” value is 84% and the Z score is recorded as -11.27.

As for `CCn1ccc(C(=O)N[C@H]2CCOC[C@@H]2OC)n1`, the “% Inhibition” value was -7% and the Z score is listed as 0.83.

`Cn1cnnc1[C@H]1CCCN(S(=O)(=O)N2CCCCC2)C1`: the “% Inhibition” value is -6% and the Z score is reported as 0.88.

As for `CC(C)(C[C@H]1CCCN(C(=O)C2(C)CCCC2)C1)C(N)=O`, the “% Inhibition” value is reported as -4% and the Z score was 0.57.

`O=C(NCC1(c2ccccc2)CCCCCC1)N1CCO[C@@H](CO)C1`: the “% Inhibition” value is on record as -5% and the Z score is given as 0.59.

Regarding `Cc1ccc(Nc2ccc(N3CCNCC3)nn2)nc1`, the “% Inhibition” value is 47% and the Z score was -6.37.

Consider `O=C1c2ccccc2C(c2ccc(NC(=O)c3cccc4ccccc34)cc2)(c2ccc(NC(=O)c3cccc4ccccc34)cc2)c2ccccc21`, for which the “% Inhibition” value is 95% and the Z score is given as -13.49.

On to `c1ccc(-c2nnc(-c3cccnc3NCc3cccs3)o2)cc1`, for which the “% Inhibition” value is on record as -5% and the Z score turned out to be 0.8.

`COCC(=O)Nc1cc(C)nn1-c1nc2c(c(=O)[nH]1)CCC2`: the “% Inhibition” value is listed as 1% and the Z score was determined as -0.17.

On to `COCCN1C[C@]2(CCCN(c3ccnc4ccc(C)cc34)C2)CCC1=O`, for which the “% Inhibition” value is recorded as -3% and the Z score was 0.55.

For `CCOC(=O)Nc1cc(C2CC2)nn1-c1nc2c(c(=O)[nH]1)CCCC2`, the “% Inhibition” value is reported as 4% and the Z score stood at -0.55.

For the compound `O=S(=O)(c1cccc(F)c1F)N1CCN(Cc2nccn2C(F)F)CC1`, the “% Inhibition” value is on record as -4% and the Z score is reported as 0.57.

Take `CC(=O)Nc1ccc(C)cc1S(=O)(=O)N1CC=C(c2c(C)n(Cc3ccccc3C)c3ccccc23)CC1`: the “% Inhibition” value is reported as 92% and the Z score is listed as -8.31.

For the compound `Cc1cc(C(=O)N2CCc3cc4ccc3[C@@H]2c2cccc(c2)OCCCNC(=O)c2cc(ccc2O)O4)n(C)n1`, the “% Inhibition” value worked out at -11% and the Z score is 1.41.

For `C[C@@H](CNC(=O)C(C)(C)C)c1ccccc1`, the “% Inhibition” value is on record as -10% and the Z score is 0.9.

Regarding `c1cnc(NCc2cnc(N3CCCC3)s2)cn1`, the “% Inhibition” value is given as -3% and the Z score was 0.38.

For `CC(C)N(CC(=O)Nc1nccs1)C(=O)COCc1ccccc1`, the “% Inhibition” value was determined as -7% and the Z score was 0.71.

Consider `O=C(CCOc1ccc(F)c(Cl)c1)NCc1cccnc1`, for which the “% Inhibition” value is 15% and the Z score is given as -2.11.
